Results reported in the supplement of paper PMC13380429.

System: Vero E6 infected with SARS-CoV-2
Test: inhibition of SARS-CoV-2 cytopathic effect; higher = more antiviral protection, active = above 15
Conditions: 48 h

Measured: inhibition of SARS-CoV-2 cytopathic effect

CC(=O)O[C@]1(C(C)=O)CC[C@H]2[C@@H]3C=C(C)C4=CC(=O)CC[C@@H]4[C@H]3CC[C@@]21C [nomegestrol-acetate]
inactive: 1 nM -1.8% | 8.33 nM -1.93% | 100 nM 0.03% | 833.33 nM 1.28% | 10000 nM -2.55%

CCOc1ccccc1OC(c1ccccc1)C1CNCCO1 (stereo not given) [reboxetine]
inactive: 1 nM 0.65% | 8.33 nM 1.82% | 100 nM 0.81% | 833.33 nM -0.58% | 10000 nM -1.59%

CO[C@H]1C[C@H](O[C@H]2CC[C@@]3(C)[C@H](CC[C@@H]4[C@@H]3CC[C@]3(C)[C@@H](C5=CC(=O)OC5)[C@@H](OC(C)=O)C[C@]43O)C2)O[C@@H](C)[C@@H]1O [oleandrin]
inactive: 1 nM -3.22% | 8.33 nM -5.79% | 100 nM -12.1% | 833.33 nM -12.2% | 10000 nM -9.58%

O=C(Nc1cc(C(F)(F)F)ccc1O)Nc1cc(C(F)(F)F)ccc1O
inactive: 1 nM -2.23% | 8.33 nM 2.44% | 100 nM 6.17% | 833.33 nM -1.82% | 10000 nM -0.23%

O=C(C=Cc1ccccc1)NC(NC(=S)Nc1ccc(Cl)cc1)C(Cl)(Cl)Cl (stereo not given)
inactive: 1 nM 0.51% | 8.33 nM 0.81% | 100 nM -4.17% | 833.33 nM -1.91% | 10000 nM -5.67%

CN1CCN(c2nc(C3=C(c4c[nH]c5ccccc45)C(=O)NC3=O)c3ccccc3n2)CC1 [sotrastaurin]
inactive: 1 nM 0.12% | 8.33 nM 1.74% | 100 nM -0.57% | 833.33 nM -1.82% | 10000 nM 4.89%
